This passage reports outcome results from PubChem BioAssay AID463095 (Sanford-Burnham Center for Chemical Genomics, 2010).

Molecules are shown by their SMILES. The list shows a part of the results. Calls of active or inactive are those of the source.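 Rule for the calls: active = proliferation increase above 40% at any of the four tested concentrations; inactive = the rest.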

A short description of this test: MIN6 insulinoma cell replication enhancers – MIN6 cells, mouse, confirmation (AID 463095). The settings on record: MIN6 beta-cell proliferation, ATPlite luminescence, 48 h; series mostly up to 50 µM. (Cellular ATP, detected with luciferase, serves as a proxy for viable cell number.)
As for `O=C(N/N=C/c1c(O)n(Cc2ccccc2)c(=O)[nH]c1=O)c1ccccc1`, the outcome was inactive.

For `COC(=O)COc1cc(C)cc2oc(=O)c3c(c12)CCCC3`, the outcome was inactive.

Take `c1cc2c(cc1CCNC1CCCCCC1)OCO2`: the result was inactive.
